In all, about 5,600 compounds went through this assay and about 780 (14%) were called active. Another 3% or so got no clear call; they are omitted.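 How the source made its calls: active means mean signal decrease across replicates above about 35% based on untreated-well scatter, with enough replicates individually passing (limit read from the data); inconclusive means no rule stated though some were filed; inactive means the rest.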 Not all results are given here.

A short description of this test: cytotoxicity in mouse NIH/3T3 fibroblasts, confirmation, cytotoxicity control for T. cruzi proliferation inhibitor project, cell-based, cherry-pick, single point (AID 651742).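 Further: 0% = median of neutral control wells and 100% = median of positive control wells.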 Conditions: NIH/3T3 viability, CellTiter-Glo ATP luminescence, 90 h; at 8.35 µM; stronger effect = higher value. A general note: Cellular ATP, detected with luciferase, serves as a proxy for viable cell number.
Turning to `C[C@@H]1CN([C@@H](C)CO)C(=O)c2cc(NC(=O)C3CCCCC3)ccc2O[C@@H](C)CCCCO[C@H]1CN(C)Cc1ccncc1`, the cytotoxicity (signal decrease) is 2.54% (inactive). The result for `COCCNC[C@@H]1[C@H](c2ccccc2)[C@H](CO)N1c1nc(C)c(C)s1` reads -17.4% (inactive). Regarding `CC(C)(O)C#Cc1ccc([C@@H]2[C@H](CO)N3CCCCN(C(=O)c4cccc(F)c4)C[C@@H]23)cc1`, the cytotoxicity (signal decrease) was -14.5% (inactive). The result for `C[C@H]1CN([C@@H](C)CO)S(=O)(=O)c2ccc(C#CC3CCCC3)cc2O[C@H]1CN(C)C(=O)Cc1ccncc1` reads 6.81% (inactive); that for `COc1ccccc1NC(=O)N1CCCCN2[C@H](C1)[C@H](c1ccc(-c3ccccc3)cc1)[C@@H]2CO`, 33.3% (inactive); that for `CN(C)C(=O)c1ccc(-c2ccc3c(c2)[C@H]2[C@H](CCN2C(=O)c2ccc4c(c2)OCO4)[C@H](CO)N3)cc1`, -2.98% (inactive). For `COc1ccc(NC(=O)Nc2ccc3c(c2)C(=O)N([C@H](C)CO)C[C@H](C)[C@H](CN(C)S(=O)(=O)c2ccc(Cl)cc2)OCCCC[C@H](C)O3)cc1` the value was -12.7% (inactive); for `CC(C)C#Cc1ccc([C@H]2[C@H](CO)N3CCCCN(C(=O)NC(C)C)C[C@@H]23)cc1`, 13.1% (inactive). The result for `C[C@@H]1CN([C@@H](C)CO)S(=O)(=O)c2ccc(/C=C/c3ccccc3)cc2O[C@H]1CN(C)Cc1ccccc1` reads 21.8% (inactive); that for `O=C(c1cnccn1)N1CC[C@@H]2[C@H](CO)Nc3ccc(-c4cccc(F)c4)cc3[C@@H]21`, 32.9% (inactive).

Turning to `C[C@H](CO)N1C[C@H](C)[C@H](CN(C)Cc2ccc(C(F)(F)F)cc2)Oc2ccc(NS(=O)(=O)c3ccc(Cl)cc3)cc2C1=O`, the cytotoxicity (signal decrease) is 8.98% (inactive). For `CC(C)CC#Cc1ccc2c(c1)O[C@H](CN(C)Cc1cccnc1)[C@H](C)CN([C@@H](C)CO)S2(=O)=O` the value was 65.8% (active); for `CC(C)CC#Cc1cnc2c(c1)C(=O)N([C@@H](C)CO)C[C@@H](C)[C@H](CN(C)C(=O)Cc1ccncc1)O2`, -12% (inactive). The result for `COc1ccc(C#Cc2cnc3c(c2)C(=O)N([C@@H](C)CO)C[C@H](C)[C@@H](CN(C)C(C)=O)O3)cc1` reads -3.17% (inactive). Consider `CCCNC(=O)N1[C@@H]2c3cccc(=O)n3C[C@H]1[C@H](CO)[C@H]2C(=O)NCC(F)(F)F`, for which the cytotoxicity (signal decrease) is 19.4% (inactive).

On to `CC(C)NC(=O)N1[C@H](C#N)[C@H](c2ccc(C#CC3CCCCC3)cc2)[C@H]1CO`, for which the cytotoxicity (signal decrease) was -28% (inactive). Regarding `Cc1noc(C)c1S(=O)(=O)Nc1ccc2c(c1)C(=O)N([C@@H](C)CO)C[C@@H](C)[C@H](CN(C)S(=O)(=O)c1ccc(Cl)cc1)OCCCC[C@H](C)O2`, the cytotoxicity (signal decrease) was -13.7% (inactive). For `COc1ccc(C#Cc2ccc([C@@H]3[C@@H](CO)N4CCCCN(C(=O)c5ccncc5)C[C@@H]34)cc2)cc1` the value was 22.3% (inactive). The result for `C[C@H]1CN([C@@H](C)CO)S(=O)(=O)c2ccc(C#CCN(C)C)cc2O[C@@H]1CN(C)Cc1ccc(F)cc1` reads 48.1% (active); that for `C[C@@H]1CN([C@@H](C)CO)S(=O)(=O)c2ccc(C#CCN(C)C)cc2O[C@H]1CN(C)C(=O)C1CC1`, 19.8% (inactive); that for `C[C@@H]1CN([C@H](C)CO)S(=O)(=O)c2ccc(-c3cccc(F)c3)cc2O[C@H]1CN(C)S(=O)(=O)c1ccc(F)cc1`, 54.4% (active). As for `O=C(Nc1ccc(-c2ccccc2)cc1)[C@H]1[C@H](CO)[C@H]2Cn3c(cccc3=O)[C@H]2N1CC1CC1`, the cytotoxicity (signal decrease) is 8.32% (inactive).

Regarding `CC(C)(C)[S@@](=O)N1Cc2cc(C(=O)NCc3ccc4c(c3)OCO4)nc(-c3cccc(-c4ccccc4)c3)c2[C@H]1CCO`, the cytotoxicity (signal decrease) was 24% (inactive). The result for `OC[C@@H]1Nc2ccc(-c3cccc(F)c3)cc2[C@H]2[C@@H]1CCN2Cc1ccncc1` reads 9.48% (inactive). Regarding `COc1ccc(-c2ccc([C@H]3[C@H]4CN(C(=O)c5ccc6c(c5)OCO6)CCCCN4[C@H]3CO)cc2)cc1`, the cytotoxicity (signal decrease) was 44.1% (active). For `C[C@@H]1CN([C@@H](C)CO)C(=O)c2cc(NC(=O)Nc3cccc4ccccc34)ccc2O[C@H]1CN(C)Cc1ccc(Oc2ccccc2)cc1` the value was 18.9% (inactive).

As for `C[C@H](CO)N1C[C@H](C)[C@@H](CN(C)S(=O)(=O)c2ccccc2F)Oc2ncc(C#Cc3ccccc3F)cc2C1=O`, the cytotoxicity (signal decrease) is 48% (active). For `C[C@H]1CCCCO[C@@H](CN(C)C(=O)NC2CCCCC2)[C@@H](C)CN([C@@H](C)CO)C(=O)c2cc(NS(=O)(=O)c3ccc(Cl)cc3)ccc2O1` the value was -16.4% (inactive); for `O=S(=O)(c1ccc(F)cc1)N1CCCCN2[C@H](C1)[C@H](c1ccc(C3=CCCCC3)cc1)[C@@H]2CO`, 12.6% (inactive); for `COc1ccc(NC(=O)N2CC[C@@H]3[C@@H](CO)N(C)c4ccc(-c5cccc(F)c5)cc4[C@@H]32)cc1`, 1.1% (inactive). For `C[C@@H]1CN([C@H](C)CO)C(=O)c2cc(/C=C/c3ccccc3)cnc2O[C@@H]1CN(C)Cc1ccncc1` the value was 0.61% (inactive); for `CS(=O)(=O)N1[C@@H](C#N)[C@H](c2ccc(C#CC3CCCCC3)cc2)[C@@H]1CO`, 4.86% (inactive). For `C[C@@H]1CCCCO[C@H](CN(C)C(=O)CCC(F)(F)F)[C@H](C)CN([C@H](C)CO)C(=O)c2cc(NS(C)(=O)=O)ccc2O1` the value was 5.17% (inactive). With `COc1ccc(NC(=O)Nc2ccc3c(c2)C(=O)N([C@H](C)CO)C[C@@H](C)[C@H](CN(C)Cc2ccc(Cl)c(Cl)c2)OCCCC[C@@H](C)O3)cc1`, the cytotoxicity (signal decrease) is -14.8% (inactive). For the molecule `OC[C@H]1[C@H](c2ccc(-c3cccc(F)c3)cc2)[C@@H]2CN(Cc3cncnc3)CCCCN12`, the cytotoxicity (signal decrease) is 13.1% (inactive).

In the case of `C[C@@H]1CN([C@H](C)CO)C(=O)c2cc(NS(=O)(=O)c3cccs3)ccc2O[C@@H](C)CCCCO[C@@H]1CN(C)S(=O)(=O)c1ccc(Cl)cc1`, the cytotoxicity (signal decrease) is -7.98% (inactive).

As for `C[C@@H]1CCCCO[C@H](CN(C)S(=O)(=O)c2cccs2)[C@H](C)CN([C@H](C)CO)C(=O)c2cc(NS(=O)(=O)c3ccc(F)cc3)ccc2O1`, the cytotoxicity (signal decrease) was -5.09% (inactive).

`C[C@@H]1CN([C@H](C)CO)S(=O)(=O)c2ccc(C#C[C@@H](C)O)cc2O[C@@H]1CN(C)Cc1ccc(-c2ccccc2)cc1`: the cytotoxicity (signal decrease) is 14.4% (inactive).

The values above are taken from PubChem BioAssay AID651742 (Broad Institute, 2012).
